Experimental data from the supplement of paper PMC8975748.
Where a name gives a salt, the structure may show the parent alone.

Tested on: Saccharomyces cerevisiae BY4741 SeMeCo community
Assay: z-score of subpopulation abundance vs DMSO median, subpopulation auxotrophic for HLUM; higher = larger share of this subpopulation than in DMSO controls
Settings: 10 µM; 24 h; SM minimal medium; subpopulation (auxotrophy): HLUM
Method: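 Fluorescent four-plasmid SeMeCo (self-establishing metabolically cooperating S. cerevisiae BY4741 community; plasmids pH-mRuby2, pL-mWasabi, pU-eCFP, pM-TagRFP657) was grown 24 h in minimal SM medium with each Selleck FDA-approved drug at 10 µM in 384-well plates. Cells were fixed and imaged by high-content confocal microscopy. For each auxotrophic subpopulation (and the prototroph), a z-score gives the deviation from the DMSO vehicle-control population median.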

Structure (SMILES) | z-score of subpopulation abundance
NC(=O)c1cn(Cc2c(F)cccc2F)nn1 [Rufinamide] | 0.29
C[C@]12CC[C@@H]3c4ccc(O)cc4CC[C@H]3[C@@H]1CC[C@@H]2O [Estradiol] | 1.17
CC(C)c1c(C(=O)Nc2ccccc2)c(-c2ccccc2)c(-c2ccc(F)cc2)n1CC[C@@H](O)C[C@@H](O)CC(=O)O [Atorvastatin] | 0.49
O=S1(=O)CCN(CN2CCS(=O)(=O)NC2)CN1 [Taurolidine] | -0.55
CCN(CC)CCOc1ccc(C(=C(Cl)c2ccccc2)c2ccccc2)cc1 [Clomifene citrate] | 0.41
CC[C@H]1OC(=O)[C@H](C)[C@@H](O[C@H]2C[C@@](C)(OC)[C@@H](O)[C@H](C)O2)[C@H](C)[C@@H](O[C@@H]2O[C@H](C)C[C@H](N(C)C)[C@H]2O)[C@](C)(O)C[C@@H](C)/C(=N\OCOCCOC)[C@H](C)[C@@H](O)[C@]1(C)O [Roxithromycin] | -0.6
Nc1nc2c(ncn2COCCO)c(=O)[nH]1 [Aciclovir] | 0.48
Cc1cnc(NC(=O)C2=C(O)c3ccccc3S(=O)(=O)N2C)s1 [Meloxicam] | -0.98
C[C@@H](c1nc(-c2ccc(C#N)cc2)cs1)[C@](O)(Cn1cncn1)c1cc(F)ccc1F [Isavuconazole] | 13.5
Cc1ccccc1OCC(O)CO (stereo not given) [Mephenesin] | -0.28
CCCCCCCCc1ccc(CCC(N)(CO)CO)cc1 [Fingolimod] | -1.27
COc1cc(Cc2cnc(N)nc2N)cc(OC)c1OC [Trimethoprim] | -0.22
COC(=O)C1=C(C)NC(C)=C(C(=O)OCCN(C)Cc2ccccc2)C1c1cccc([N+](=O)[O-])c1 (stereo not given) [Nicardipine HCl] | -0.44
COc1cccc2c1C(=O)c1c(O)c3c(c(O)c1C2=O)C[C@@](O)(C(C)=O)C[C@@H]3O[C@H]1C[C@H](N)[C@H](O)[C@H](C)O1 [Daunorubicin HCl] | 5.15
CO/N=C(\C(=O)N[C@@H]1C(=O)N2C(C(=O)O)=C(COC(N)=O)CS[C@H]12)c1ccco1 [Cefuroxime sodium] | -0.98
NC(=O)N1c2ccccc2CC(=O)c2ccccc21 [Oxcarbazepine] | 0.1
c1ccc(-c2ccc(C(c3ccccc3)n3ccnc3)cc2)cc1 (stereo not given) [Bifonazole] | 2.46
CCCCN1CCCC[C@H]1C(=O)Nc1c(C)cccc1C [Levobupivacaine HCl] | -0.43
CCCCCOc1ccccc1/C(=C\SC)n1ccnc1 [Neticonazole Hydrochloride] | 13
O=C(c1ccccc1)c1ccc2n1CCC2C(=O)O (stereo not given) [Ketorolac] | -0.11

Structure (SMILES) | z-score of subpopulation abundance
C#CCN(C)Cc1ccccc1 [Pargyline hydrochloride] | 0.1
Oc1c(I)cc(Cl)c2cccnc12 [Clioquinol] | 22.7
CN1C(C(=O)Nc2ccccn2)=C(O)c2sc(Cl)cc2S1(=O)=O [Lornoxicam] | -0.1
CN1CCN(CCCN2c3ccccc3Sc3ccc(C(F)(F)F)cc32)CC1 [Trifluoperazine 2HCl] | -0.04
CN1CC(=O)N2[C@H](c3ccc4c(c3)OCO4)c3[nH]c4ccccc4c3C[C@@H]2C1=O [Tadalafil] | 1.5
CN[C@H]1C(=O)N[C@@H]2Cc3ccc(cc3)Oc3cc4cc(c3O[C@@H]3O[C@H](C(=O)O)[C@@H](O)[C@H](O)[C@H]3NC(=O)CCCCCCCCC(C)C)Oc3ccc(cc3Cl)[C@@H](O)[C@@H]3NC(=O)[C@H](NC(=O)[C@@H]4NC(=O)[C@@H](NC2=O)c2cc(cc(O)c2Cl)Oc2cc1ccc2O)c1ccc(O)c(c1)-c1c(O[C@H]2O[C@H](CO)[C@@H](O)[C@H](O)[C@@H]2O)cc(O)cc1[C@@H](C(=O)NCCCN(C)C)NC3=O [Dalbavancin] | 0.69
NC[C@H]1O[C@H](O[C@H]2[C@H](O)[C@@H](O[C@H]3O[C@H](CO)[C@@H](O)[C@H](N)[C@H]3O)[C@H](N)C[C@@H]2N)[C@H](O)[C@@H](O)[C@@H]1O [Kanamycin sulfate] | -0.1
Cc1c(C)c2c(c(C)c1O)CCC(C)(CCCC(C)CCCC(C)CCCC(C)C)O2 (stereo not given) [Vitamin E] | -1.29
CCC(C)(Oc1ccc(C2(c3ccc(OC(C)(CC)C(=O)O)cc3)CCCCC2)cc1)C(=O)O (stereo not given) [Clinofibrate] | 0.45
Clc1ccc(COC(Cn2ccnc2)c2ccc(Cl)cc2Cl)cc1 (stereo not given) [Econazole] | 17.3
C/C=C1\[C@H]2C=C(C)C[C@]1(N)c1ccc(=O)[nH]c1C2 [(-)-Huperzine A (HupA)] | -0.57
CC1=C(C(=O)O)N2C(=O)[C@@H](NC(=O)[C@H](N)c3ccc(O)cc3)[C@H]2SC1 [Cefadroxil hydrate] | -0.33
C#C[C@]1(O)CC[C@H]2[C@@H]3CCC4=CCCC[C@@H]4[C@H]3C(=C)C[C@@]21CC [Desogestrel] | -0.48
COc1ccc2c3c1O[C@H]1C[C@@H](O)C=C[C@@]31CCN(C)C2 [Galanthamine] | 1.34
Cn1c(=O)c2c(ncn2CC2OCCO2)n(C)c1=O [Doxofylline] | -0.8
OCc1ccccc1O[C@@H]1O[C@H](CO)[C@@H](O)[C@H](O)[C@H]1O [Salicin] | -0.11
O=C(Nc1cccc(C2=NCCN2)c1)Nc1cccc(C2=NCCN2)c1 [Imidocarb dipropionate] | 0.13
CCOc1cc(N)c([N+](=O)[O-])cc1C(=O)NC1CCN(CC2CC=CCC2)CC1 (stereo not given) [Cinitapride Hydrogen Tartrate] | 0.5
O=C(O)c1ccccc1C(=O)Nc1ccc(S(=O)(=O)Nc2nccs2)cc1 [Phthalylsulfathiazole] | 0.99
C[C@]1(COc2ccc(N3CCC(Oc4ccc(OC(F)(F)F)cc4)CC3)cc2)Cn2cc([N+](=O)[O-])nc2O1 [Delamanid] | 0.08
